# Laboratory results: ChEMBL document CHEMBL3988442, “University of Dundee, Small-Polar-MMV Screening Library” (2021)
# Screen size: about 66,000 compounds; about 960 (1.5%) showed an effect of 50% or more. Only a selection was taken, and strong results are over-represented in it overall.
# System: Trypanosoma brucei
# Assay: Trypanosoma brucei 72 hour study
# Type: functional, organism-based
# Set-up: scale not given: in the data most compounds retested in dose-response had high values
structure (smiles),measurement,setting,value
COc1cc(CNCC2CN(C3CC3)CCO2)cc(OC)c1.Cl (stereo unspecified),Percent Effect,"30 µM, 30.03 µM",10.22%
CC(C)CN1CCN(C(=O)c2ccncc2F)Cc2cccnc21.O=C(O)C(F)(F)F.O=C(O)C(F)(F)F,Percent Effect,"30 µM, 30.03 µM",-15.43%
NC1C=C(C(F)(F)F)NC=C1c1ccc(Cl)cc1 (stereo unspecified),Percent Effect,"30.3 µM, […]",-11.05%
COc1ccccc1N1CCC(CNCc2cccc(OC)c2OC)C1 (stereo unspecified),Percent Effect,"30 µM, 30.03 µM",106.6%
COc1ccc(CNCC2CCN(c3ccccc3OC)C2)cc1O (stereo unspecified),Percent Effect,"30.3 µM, […]",47.62%
same,Percent Effect,"10 mM, 10 mM as filed; unlikely as a test dose",-24.56%
COc1ccccc1N1CCC(CNCc2ccc(C#N)cc2)C1 (stereo unspecified),Percent Effect,"30.3 µM, […]",92.2%
same,Percent Effect,"10 mM, 10 mM as filed; unlikely as a test dose",66.86%
COc1cccc(N2CCC(CNc3cc(C)nc4ncnn34)C2)c1 (stereo unspecified),Percent Effect,"30.3 µM, […]",-742.4%
COc1ccccc1N1CCC(CNCc2cccc(C#N)c2)C1 (stereo unspecified),Percent Effect,"30 µM, 30.03 µM",38.86%
COc1ccccc1N1CCC(CNCc2cccc(O)c2)C1 (stereo unspecified),Percent Effect,"30 µM, 30.03 µM",-1.533%
COc1cccc(CNCC2CCN(CC(C)O)CC2)c1OC (stereo unspecified),Percent Effect,10 µM,-41.05%
COc1cccc(N2CCC(CNC(=O)NCc3ccco3)C2)c1 (stereo unspecified),Percent Effect,"30 µM, 30.03 µM",0.1518%
COc1cccc(N2CCC(CNCc3cccc(C#N)c3)C2)c1 (stereo unspecified),Percent Effect,"30.3 µM, […]",77.75%
same,Percent Effect,"10 mM, 10 mM as filed; unlikely as a test dose",-19.99%
CC(=O)N1CCC(Nc2cc(F)ccc2OCC2CCCO2)CC1 (stereo unspecified),Percent Effect,10 µM,-21.13%
COCC1CN(Cc2ccc(C)s2)Cc2nnn(C)c21.O=C(O)C(F)(F)F (stereo unspecified),Percent Effect,"30.3 µM, […]",-30.47%
O=C1C(NCc2nnc3n2CCCC3)CCN1c1ccccc1F (stereo unspecified),Percent Effect,10 µM,0.3109%
CN1[C@@H](C(=O)NCC2CC2)C[C@H]2CN(Cc3cccc(C#N)c3)C[C@H]21.O=C(O)C(F)(F)F.O=C(O)C(F)(F)F,Percent Effect,"30.3 µM, […]",-35.21%
CCN(C)c1ncnc2c1CCN(Cc1ccncc1)CC2.O=C(O)C(F)(F)F.O=C(O)C(F)(F)F.O=C(O)C(F)(F)F,Percent Effect,"30 µM, 30.03 µM",14.6%
CC1c2ncc(COc3cccnc3)n2CCN1Cc1ccco1 (stereo unspecified),Percent Effect,"30.3 µM, […]",-3.756%
CC(C)C1SCC(=O)Nc2c1cnn2-c1ccc(Cl)cc1 (stereo unspecified),Percent Effect,"30 µM, 30.03 µM",16.61%
CC(C)N(C)S(=O)(=O)c1ccc2c(c1)CCN(C(=O)c1cscn1)C2,Percent Effect,"30 µM, 30.03 µM",-38.59%
CN1CC[C@H](N(C)Cc2ccccc2)C[C@H](O)C1,Percent Effect,"30.3 µM, […]",-4.232%
CN1CC[C@H](N(Cc2ccccc2)CC2CC2)C[C@H](O)C1,Percent Effect,"30.3 µM, […]",2.753%
CN1CC[C@H](N(Cc2ccccc2)Cc2ccccc2)C[C@H](O)C1,Percent Effect,"30.3 µM, […]",67.88%
O=C(O)C(F)(F)F.O=C(c1ccsc1)N1CCO[C@@H]2CN(Cc3ccco3)CC[C@@H]2C1,Percent Effect,"30.3 µM, […]",-78.45%
CNC(=O)CN1CCOCC12CCN(CCc1ccccc1)CC2.O=C(O)C(F)(F)F.O=C(O)C(F)(F)F,Percent Effect,"30 µM, 30.03 µM",40.27%
CC(C)(C)C(NCC(=O)N1CCNC(=O)C1)c1ccccc1 (stereo unspecified),Percent Effect,"30 µM, 30.03 µM",-32.1%
CCc1nc(NS(=O)(=O)c2cc(C)c(F)cc2Cl)no1,Percent Effect,"30.3 µM, […]",54.01%
CCc1nc(NS(=O)(=O)c2ccc(F)cc2Cl)no1,Percent Effect,"30.3 µM, […]",-4.749%
CCc1nc(NS(=O)(=O)c2ccc(C)cc2Cl)no1,Percent Effect,"30 µM, 30.03 µM",33.48%
CN(C)C(=O)c1cnc2n1CCN(Cc1ccc3c(c1)OCO3)C2.O=C(O)C(F)(F)F,Percent Effect,"30.3 µM, […]",-102%
CC(O)CN1CCC(CNCc2cccc(Cl)c2)CC1 (stereo unspecified),Percent Effect,"30.3 µM, […]",36.81%
CC(O)CN1CCC(CNCc2cccc(Br)c2)CC1 (stereo unspecified),Percent Effect,"30 µM, 30.03 µM",-7.469%
CC(O)CN1CCC(CNCc2cccc(C(F)(F)F)c2)CC1 (stereo unspecified),Percent Effect,"30.3 µM, […]",86.87%
CC(O)CN1CCC(CNCc2ccccc2OC(F)(F)F)CC1 (stereo unspecified),Percent Effect,"30 µM, 30.03 µM",-22.34%
CC(O)CN1CCC(CNCc2ccc(OC(F)(F)F)cc2)CC1 (stereo unspecified),Percent Effect,10 µM,63.69%
CC(O)CN1CCC(CNCc2cccc(OC(F)(F)F)c2)CC1 (stereo unspecified),Percent Effect,10 µM,16.76%
CC(=O)N1CCCCC12CCCN(Cc1ccco1)C2.O=C(O)C(F)(F)F (stereo unspecified),Percent Effect,"30.3 µM, […]",5.13%
O=C(O)C(F)(F)F.O=C(O)C(F)(F)F.O=C(O)C(F)(F)F.O=C(O)c1c(-c2cncnc2)ncc2c1CCN(Cc1cccnc1)C2,Percent Effect,"30.3 µM, […]",-22.43%
CS(=O)(=O)c1ccc(-c2cnc(C3CCCN3)cn2)cc1.Cl (stereo unspecified),Percent Effect,"30.3 µM, […]",-27.05%
CC(C)NC1CCc2[nH]c(=O)ccc2C1.O=C(O)C(F)(F)F (stereo unspecified),Percent Effect,"30.3 µM, […]",-14.11%
COc1ccccc1CC1CCCN(CCC#N)C1 (stereo unspecified),Percent Effect,"30 µM, 30.03 µM",-5.815%
COCCn1cc(NC(=O)NCC(c2cccc(F)c2)N(C)C)cn1 (stereo unspecified),Percent Effect,"30.3 µM, […]",9.218%
COc1cccc(-c2nc(C)c(C(=O)NCCC(=O)O)s2)c1,Percent Effect,"30 µM, 30.03 µM",-31.35%
CN(c1ncc(C(=O)Nc2ccccc2)c(N)n1)C1CCCCC1,Percent Effect,"30.3 µM, […]",1.024%
Cc1nnsc1C(=O)NCc1nn(C)c2c1CCCC2,Percent Effect,"30 µM, 30.03 µM",10.26%
CN(C)c1ccc(C(CNS(=O)(=O)c2cccs2)N2CCCC2)cc1 (stereo unspecified),Percent Effect,"30 µM, 30.03 µM",-11.49%
COc1ccc(C2CN(c3nc(C)cc(C)n3)CCN2C(C)=O)cc1 (stereo unspecified),Percent Effect,"30.3 µM, […]",9.247%
O=C(c1cc(-c2ccn(CC3CC3)n2)n2ccccc12)N1CCOCC1,Percent Effect,"30.3 µM, […]",100.3%
CCN(Cc1c(F)cccc1Cl)c1cc(C2CCNCC2)nc(C)n1,Percent Effect,"30 µM, 30.03 µM",88.22%
CCOC(=O)[C@@H]1[C@@H](OC)C(=O)N(C)C12CCN(C(=O)C(CC)CC)CC2,Percent Effect,"30.3 µM, […]",47.28%
Fc1ccc(-c2nccnc2C2CCCNC2)cc1 (stereo unspecified),Percent Effect,"30.3 µM, […]",-3.462%
O=C1NCC2(CCCN(Cc3ccc(Cl)s3)C2)Oc2ccccc21 (stereo unspecified),Percent Effect,"30 µM, 30.03 µM",12.52%
CCO[C@@H]1CCN(c2ccc(C)nn2)[C@@H]1Cc1cnn(C)c1,Percent Effect,"30.3 µM, […]",-24.65%
NC(=O)NCC1CCCCN1C(=O)c1cccc(Cl)c1 (stereo unspecified),Percent Effect,"30.3 µM, […]",-13.75%
C/C(Cl)=C/CNC(=O)[C@H]1CC[C@]2(CC1)CN(C)C(=O)c1ccccc1O2,Percent Effect,"30.3 µM, […]",-12.03%
O=C(O)C(F)(F)F.O=C(O)C(F)(F)F.c1csc(CN2Cc3nc(CN4CCCC4)oc3C2)c1,Percent Effect,"30.3 µM, […]",-24.4%
c1nc(N2CCCC(Cn3cncn3)C2)c2sccc2n1 (stereo unspecified),Percent Effect,"30.3 µM, […]",1.361%
Cc1ccc(Cl)c(CN2CCC(c3nccn3C(C)C)CC2)c1F,Percent Effect,"30 µM, 30.03 µM",104.1%
O=c1[nH][nH]cc1-c1ccnc(NCCc2cccc(O)c2)n1,Percent Effect,"30.3 µM, […]",-16.62%
Cc1ccc(CN(Cc2ccncc2)C2CC(C)(C)NC(C)(C)C2)o1.O=C(O)CC(O)(CC(=O)O)C(=O)O,Percent Effect,"30.3 µM, […]",-22.8%
O=C(Nc1nccs1)NC1CCN(Cc2ccccc2)C1 (stereo unspecified),Percent Effect,"30 µM, 30.03 µM",-14.85%
Nc1nccnc1C(=O)NC1CCN(Cc2ccccc2)C1 (stereo unspecified),Percent Effect,"30 µM, 30.03 µM",52.39%
Nc1nccnc1C(=O)NC1CCCN(Cc2c(F)cccc2F)C1 (stereo unspecified),Percent Effect,"30 µM, 30.03 µM",-36.01%
c1ccc(N2CCC(OCC3CCCCO3)CC2)nc1 (stereo unspecified),Percent Effect,"30.3 µM, […]",-91.25%
COc1cc(CNCc2ccc(C(C)O)cc2)cc2c1OCO2 (stereo unspecified),Percent Effect,"30 µM, 30.03 µM",8.941%
COc1cc(CNCCn2ccnc2)cc2c1OCO2.Cl,Percent Effect,"30.3 µM, […]",6.439%
COc1cc(CNCC(O)c2ccccc2)cc2c1OCO2.Cl (stereo unspecified),Percent Effect,"30.3 µM, […]",51.8%
Cc1cccc(COc2ccc(C(C)NC(=O)CNC(N)=O)cc2)c1 (stereo unspecified),Percent Effect,"30 µM, 30.03 µM",6.871%
Cc1cccc(COc2ccc(C(C)NS(N)(=O)=O)cc2)c1 (stereo unspecified),Percent Effect,"30 µM, 30.03 µM",4.364%
Cc1cccc(COc2ccc(C(C)N)cc2)c1.Cl (stereo unspecified),Percent Effect,"30 µM, 30.03 µM",102.3%
CN1CC[C@H]2OCC[C@@H](C(=O)NCc3ccco3)[C@@H]2C1.O=C(O)C(F)(F)F,Percent Effect,"30 µM, 30.03 µM",-30.69%
COc1ccnc(N2C[C@@H]3CC[C@H](C2)N(CC2CCC2)C3=O)n1,Percent Effect,"30 µM, 30.03 µM",0.242%
O=C(O)C(F)(F)F.O=C1CC[C@H]2[C@H](CCN2S(=O)(=O)C2CC2)N1CCN1CCCC1,Percent Effect,"30.3 µM, […]",-16.69%
COc1cccc2c1ccn2CCC(=O)NCCCC(=O)O,Percent Effect,"30 µM, 30.03 µM",53.78%
COCC(=O)NCCn1ccc2c(OC)cccc21,Percent Effect,"30 µM, 30.03 µM",21.63%
COc1cccc2c1ccn2CCNC(=O)CC(C)C,Percent Effect,"30 µM, 30.03 µM",-27.5%
CN(C)c1ccc(C(=O)N2Cc3cnc(C(C)(C)C)nc3C2)cc1,Percent Effect,"30 µM, 30.03 µM",-40.98%
CC(C)(C)c1ncc2c(n1)CN(C(=O)c1ccncc1)C2,Percent Effect,"30 µM, 30.03 µM",-0.7468%
CC(C)(C)c1ncc2c(n1)CN(C(=O)c1ccc(-c3nc[nH]n3)cc1)C2,Percent Effect,"30 µM, 30.03 µM",54.09%
O=C(C1CCOCC1)N1CCO[C@H]2[C@H](Oc3cccnc3)CC[C@@H]21.O=C(O)C(F)(F)F,Percent Effect,"30 µM, 30.03 µM",-14.62%
CCN(CC)C(=O)CN(C)C(=O)c1ccc(-c2ccsc2)nc1C,Percent Effect,"30 µM, 30.03 µM",-62.98%
COc1ccccc1CC(=O)N(C)Cc1cc(C)on1,Percent Effect,"30 µM, 30.03 µM",-10.42%
Cc1cc(CN(C)C(=O)CC(C)C)no1,Percent Effect,"30 µM, 30.03 µM",-35.18%
COc1ccccc1CC(C)CC(=O)N(C)Cc1cc(C)on1 (stereo unspecified),Percent Effect,"30 µM, 30.03 µM",72.44%
CCc1nccn1C1CCCN(C(=O)C2=NN(C)C(=O)CC2)C1 (stereo unspecified),Percent Effect,"30.3 µM, […]",-18.44%
COc1ccc(C(C)(C)C)cc1CN1CCn2c(CO)nnc2C1.O=C(O)CC(O)(CC(=O)O)C(=O)O,Percent Effect,"30.3 µM, […]",3.045%
CC(=O)N1CCN([C@@H]2CC[C@@H](NC(=O)c3ccc(C)nc3)[C@H]2O)CC1,Percent Effect,"30.3 µM, […]",-14.37%
CCN1CCN(c2ncc3c(n2)CN(c2cnn(CC)c2)C3=O)CC1,Percent Effect,"30.3 µM, […]",-16.78%
CCOc1cc(CNc2nnn(C)n2)ccc1OCc1ccc(Cl)cc1,Percent Effect,"30.3 µM, […]",13.85%
O=C(c1ccc(-c2ccccc2)[nH]c1=O)N1CCN(C2CC2)CC1,Percent Effect,"30 µM, 30.03 µM",-17.15%
CN1[C@H]2CC[C@@H]1CN(C(=O)c1ccc(-c3ccccc3)[nH]1)CC2,Percent Effect,"30.3 µM, […]",99.15%
CO[C@H]1CN(C(=O)c2ccc(-c3ccccc3)[nH]2)CC[C@H]1N,Percent Effect,"30.3 µM, […]",21.81%
CCOC(=O)CCn1cnc2onc(-c3ccc(OC)cc3)c2c1=O,Percent Effect,"30 µM, 30.03 µM",-27.94%
